This is part of a sample that, as a whole, favours compounds with a hit. Of some 79,000 tested, about 15% had one in any assay. A number with no mark means an inactive call. Calls of active or inactive are those of the source. No stated cut-off is given here; in the data, active means growth inhibition above about 70%; inactive means the rest.
Legend:
[1] = NCI Yeast Anticancer Drug Screen. Data for the rad50 strain (AID 155);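 further: 0% = growth of vehicle-only cultures of the same strain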; conditions: S. cerevisiae rad50 strain growth inhibition, hits give high values
How it was run: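 Readout: growth inhibition relative to vehicle-treated cultures. Compound exposure was carried out in a genetically defined yeast strain deficient in DNA damage repair.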

[2] = NCI Yeast Anticancer Drug Screen. Data for the mec2-1 strain (AID 157); conditions: S. cerevisiae mec2-1 strain, hits give high values
How it was run: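 Readout is yeast growth inhibition, normalised to vehicle-treated controls, in the mec2-1 strain exposed to compound.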

[3] = NCI Yeast Anticancer Drug Screen. Data for the sgs1 mgt1 strain (AID 161);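 further: 0% = growth of cultures given vehicle only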; conditions: S. cerevisiae sgs1 mgt1 strain, hits give high values
How it was run: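 Percent growth inhibition was derived by comparing compound-exposed mutant yeast with vehicle-exposed cultures. The strain carries alterations in DNA damage repair.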

[4] = NCI Yeast Anticancer Drug Screen. Data for the cln2 rad14 strain (AID 165);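 further: 0% = growth equal to vehicle treated cultures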; conditions: S. cerevisiae cln2 rad14 strain, hits give high values
How it was run: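 Relative to vehicle controls, growth inhibition of compound-treated cln2 rad14 yeast was recorded.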

[5] = NCI Yeast Anticancer Drug Screen. Data for the bub3 strain (AID 167); conditions: S. cerevisiae bub3 mutant strain, hits give high values
How it was run: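 Readout: yeast growth inhibition, expressed relative to vehicle-only wells. The test organism is a mutant strain from a panel with lesions in DNA repair or checkpoint genes.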

[6] = NCI Yeast Anticancer Drug Screen. Data for the mlh1 rad18 strain (AID 175); conditions: S. cerevisiae mlh1 rad18 strain growth inhibition, hits give high values
How it was run: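 Test agents were incubated with a yeast strain of defined genotype (DNA damage repair defect). Inhibition of growth was derived by comparison with vehicle-exposed cultures.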

[7] = at 5.0 µM (retest, dose inferred, filed as 0.5)
[8] = at 50.0 µM (retest, dose inferred, filed as 5.0)

Compound | growth inhibition [1, 7] | growth inhibition [1, 8] | growth inhibition ([1]; at 50.0 µM) | growth inhibition [2, 7] | growth inhibition [2, 8] | growth inhibition ([2]; at 50.0 µM) | growth inhibition [3, 7] | growth inhibition [3, 8] | growth inhibition ([3]; at 50.0 µM) | growth inhibition [4, 7] [%] | growth inhibition [4, 8] | growth inhibition ([4]; at 50.0 µM) | growth inhibition [5, 7] | growth inhibition [5, 8] | growth inhibition ([5]; at 50.0 µM) | growth inhibition [6, 7] | growth inhibition [6, 8] | growth inhibition ([6]; at 50.0 µM)
CN1CCN(CC(=O)c2c(-c3ccccc3)[nH]c3ccccc23)CC1 | 68% | 4% | 33.2% | 56% | 1% | 15.8% | 66% | 7% | 9.45% | 50 | 21% | 33.1% | 58% | 4% | -9.9% | 80% (active) | 1% | 8.15%
O=Cc1cc2c(s1)C(=O)c1sccc1C2=O | 93% (active) | 99% (active) | 88.8% (active) | 96% (active) | 99% (active) | 91.8% (active) | 84% (active) | 99% (active) | 89% (active) | 52 | 97% (active) | 91.7% (active) | 94% (active) | 99% (active) | 90% (active) | 92% (active) | 99% (active) | 90.3% (active)
O=C(/C=C\c1cccc2ccccc12)c1ccccn1 | 7% | 97% (active) | 98.2% (active) | 4% | 97% (active) | 93.5% (active) | 12% | 99% (active) | 98.8% (active) | 0 | 97% (active) | 87.2% (active) | 20% | 99% (active) | 97% (active) | 9% | 99% (active) | 99% (active)
O=C1CC(O)CC(=O)C1=C(O)CCCCCCCCCCc1ccccc1 (configuration not stated) | 25% | 41% | 66.4% | 25% | 39% | 85.3% (active) | 36% | 57% | 74.2% (active) | 24 | 33% | 81.5% (active) | 30% | 54% | 85.7% (active) | 40% | 62% | 65.8%
Nc1ccc(C(=O)N/C(=C\c2ccc3c(c2)OCO3)c2nc3ccccc3s2)cc1 | 23% | 99% (active) | 97.2% (active) | -2% | 99% (active) | 98.5% (active) | 54% | 99% (active) | 98.2% (active) | 15 | 98% (active) | 96.3% (active) | 32% | 98% (active) | 97.4% (active) | 30% | 98% (active) | 98.4% (active)
CCCCCCCCCc1ccc(OCC(O)CO)cc1 (configuration not stated) | -3% | 98% (active) | 99.6% (active) | -1% | 99% (active) | 99.7% (active) | 2% | 99% (active) | 99.8% (active) | -11 | 98% (active) | 99.5% (active) | -9% | 98% (active) | 99.8% (active) | -4% | 98% (active) | 99.5% (active)
O=[N+]([O-])c1cccc(S(=O)(=O)Nc2cccc3ccccc23)c1 | 4% | 97% (active) | 99% (active) | 1% | 98% (active) | 99.2% (active) | 2% | 97% (active) | 99.2% (active) | 4 | 98% (active) | 99.2% (active) | 1% | 97% (active) | 99.2% (active) | -3% | 97% (active) | 98.7% (active)
CN(Cc1cc(Cl)cc(Cl)c1)CC(C(=O)c1ccccc1)c1ccccc1 (configuration not stated) | 21% | 86% (active) | 81.7% (active) | 13% | 90% (active) | 96.5% (active) | 57% | 96% (active) | 93.3% (active) | 3 | 85% (active) | 50.3% | 14% | 94% (active) | 41.5% | 29% | 91% (active) | 97.3% (active)
Cc1ccccc1Nc1nc(-c2ccccc2)nc(N)c1N=O | 9% | 98% (active) | 59.2% | 9% | 98% (active) | 43% | 32% | 98% (active) | 72.8% (active) | 13 | 97% (active) | 28.6% | 4% | 97% (active) | 45% | 9% | 97% (active) | 59%

— PubChem BioAssay (NCI)
